Screening data from PubChem.
pPAFAH inh – inhibitors of human plasma PAF acetylhydrolase (pPAFAH); inhibition, % at 3.39 µM; recombinant pPAFAH, FP-rhodamine probe fluorescence polarization; actives 1.5% (n = 330,000);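 active = inhibition above the mean inhibition across the screen plus 3 SD, cut at about 25% in these data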;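 note: inhibitors block binding of the rhodamine activity-based probe so polarization drops; 0% = enzyme with DMSO and 100% = wells lacking pPAFAH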
Target sequence (Q13093 whole entry, looked up): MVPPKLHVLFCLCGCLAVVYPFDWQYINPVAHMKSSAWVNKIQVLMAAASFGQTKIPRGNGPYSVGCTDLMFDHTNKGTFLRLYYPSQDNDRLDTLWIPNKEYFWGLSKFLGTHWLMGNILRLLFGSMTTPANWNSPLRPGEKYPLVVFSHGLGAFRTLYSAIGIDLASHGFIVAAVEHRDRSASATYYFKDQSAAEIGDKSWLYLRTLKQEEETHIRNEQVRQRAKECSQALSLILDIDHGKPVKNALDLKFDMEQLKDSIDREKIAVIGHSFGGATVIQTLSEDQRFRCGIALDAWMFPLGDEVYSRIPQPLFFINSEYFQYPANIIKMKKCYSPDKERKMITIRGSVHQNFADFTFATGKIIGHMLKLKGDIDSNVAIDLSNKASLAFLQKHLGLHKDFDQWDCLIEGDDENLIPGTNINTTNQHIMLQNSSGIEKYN
PME-1 inh – blocks human protein phosphatase methylesterase 1 | Q9Y570 | recombinant PME-1, FP-Rh probe fluorescence polarization | inhibition, % at 5.9 µM | actives 0.53% (n = 320,000);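 active = inhibition above the campaign mean of all compounds plus 3 SD, cut at about 26% in these data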;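 note: competitive labeling of PME-1 active site by serine hydrolase directed probe; 0% = PME-1 with DMSO and 100% = wells lacking PME-1 enzyme; inhibitors block probe labeling so polarization falls and inhibition rises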
PAFAH1B2 inh – inhibitors of human PAFAH1B2. actives 1.2% (n = 340,000). recombinant PAFAH1B2, FP-rhodamine activity probe, fluorescence polarization. P68402. inhibition, % at 3.39 µM;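 active = inhibition above the mean of all tested compounds plus 3 SD, cut at about 24% in these data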;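 note: 0% = enzyme with DMSO and 100% = wells lacking PAFAH1B2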
PAFAH1B3 FP inh – PAFAH1B3 (human) inhibition. actives 0.28% (n = 340,000). recombinant PAFAH1B3, FP-rhodamine probe, fluorescence polarization. AID 492972. Q15102. inhibition, % at 3.39 µM;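 active = inhibition above the screen-wide average of all tested compounds plus 3 SD, cut at about 25% in these data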;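 note: 0% = enzyme with DMSO only and 100% = wells lacking PAFAH1B3 protein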
PAFAH2 inh – inhibitors of human PAFAH2; Q99487; recombinant PAFAH2, FP-rhodamine activity probe, fluorescence polarization; inhibition, % at 3.39 µM; actives 0.99% (n = 340,000); AID 492956;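 active = inhibition above the mean over all tested compounds plus 3 SD, cut at about 30% in these data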;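 note: inhibitors block probe labeling of enzyme so polarization drops; 0% = enzyme with DMSO and 100% = wells lacking PAFAH2 protein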
Fam108B counter – blocks mouse Fam108B hydrolase in RBBP9 counter-screen | recombinant Fam108B, FP-Rh probe fluorescence polarization | inhibition, % at 9.51 µM | actives 0.33% (n = 300,000) | AID 1947;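 active = inhibition above the screen mean inhibition plus 3 SD, computed separately per campaign, cut at about 18% in these data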;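 note: inhibitors lower polarization as less probe binds the enzyme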
pPAFAH confirm – confirmation of human plasma PAF acetylhydrolase (pPAFAH) inhibitors; shares compounds with pPAFAH inh; recombinant pPAFAH, FP-Rh probe fluorescence polarization; inhibition, % at 3.39 µM; actives 72% (n = 2,300); AID 463230;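 active = mean inhibition of the triplicate above the hit cutoff set for the earlier primary screen, cut at about 25% in these data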;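 note: 0% = enzyme with DMSO and 100% = wells lacking pPAFAH enzyme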
Active calls of the source: *. This is a sample that favours compounds with a hit; in the whole collection about 2.9% have one here.

What do the screens show for `C[C@@H]1CN[C@@H](CCO)/C1=C\c1ccccc1`?
PAFAH1B2 inh: 3; PAFAH1B3 FP inh: 9; PAFAH2 inh: -1

How did NCCCCNCCCN do in these assays?
pPAFAH inh: 62*; PME-1 inh: -2; PAFAH1B2 inh: 3; PAFAH1B3 FP inh: 14; PAFAH2 inh: -4; Fam108B counter: -1; pPAFAH confirm: 0

Results for CCCCCCCCCCCCN1[C@@H](CC(=O)O)c2cc(F)ccc2S1(=O)=O ?
pPAFAH inh: 48*; PME-1 inh: 2; PAFAH1B2 inh: 31*; PAFAH1B3 FP inh: -3; PAFAH2 inh: -2; Fam108B counter: 1; pPAFAH confirm: 34*

What do the screens show for `Cc1c(OC(C)C(=O)NC(Cc2c[nH]c3ccc(O)cc23)C(=O)O)ccc2c1oc(=O)c1ccccc12` (stereo unspecified)?
pPAFAH inh: 11; PME-1 inh: -2; PAFAH1B2 inh: 13; PAFAH1B3 FP inh: 7; PAFAH2 inh: 8; Fam108B counter: 1

How did COc1ccc(NS(=O)(=O)c2cc(N=Nc3c(O)[nH]c(=O)[nH]c3=O)ccc2Cl)cc1 do in these assays?
pPAFAH inh: 17; PAFAH1B2 inh: 7; PAFAH1B3 FP inh: 3; PAFAH2 inh: 7

What do the screens show for `N#Cc1cc2c(=O)n3ccccc3nc2n(Cc2ccco2)c1=NC(=O)c1ccco1`?
pPAFAH inh: 37*; PME-1 inh: -8; PAFAH1B2 inh: 5; PAFAH1B3 FP inh: 10; PAFAH2 inh: -6; Fam108B counter: 3; pPAFAH confirm: 9

What do the screens show for `CN(c1ccc(OCC(=O)NC2CCC(O)CC2)cc1)S(=O)(=O)c1ccc(Cl)cc1` (stereo unspecified)?
pPAFAH inh: 37*; PAFAH1B2 inh: 5; PAFAH1B3 FP inh: 10; PAFAH2 inh: -4; pPAFAH confirm: -2

How did O=C(CSC(=S)N1CCCC1)Nc1cc2c(cc1Br)OCCO2 do in these assays?
pPAFAH inh: 1; PME-1 inh: -3; PAFAH1B2 inh: -3; PAFAH1B3 FP inh: 10; PAFAH2 inh: 6; Fam108B counter: -1

How did Cc1cccc(N/N=C/c2ccc(O)c(O)c2O)c1 do in these assays?
pPAFAH inh: 45*; PME-1 inh: 1; PAFAH1B2 inh: -3; PAFAH1B3 FP inh: 8; PAFAH2 inh: 7; Fam108B counter: 7; pPAFAH confirm: 44*

How did COc1ccccc1CCC(=O)OCC(=O)NC1CC1 do in these assays?
pPAFAH inh: 5; PME-1 inh: -7; PAFAH1B2 inh: 6; PAFAH1B3 FP inh: -3; PAFAH2 inh: 6; Fam108B counter: -3

How did COc1cccc(C(=O)Nc2cccc(NC(=O)c3ccccc3Cl)c2)c1 do in these assays?
pPAFAH inh: 3; PME-1 inh: 1; PAFAH1B2 inh: -4; PAFAH1B3 FP inh: -10; PAFAH2 inh: -4; Fam108B counter: -5

How did CC(C)=CCC/C(C)=C/CNC(=O)C[C@H]1C[C@H](C(=O)N(C(C)C)C(C)C)[C@@]2(C)c3[nH]c4cc(CCC(=O)N(C)C)ccc4c3CCN2C1=O do in these assays?
pPAFAH inh: 68*; PAFAH1B2 inh: 4; PAFAH1B3 FP inh: 4; PAFAH2 inh: -2; pPAFAH confirm: 59*

How did O=C(O)COc1ccc2nsnc2c1Cl do in these assays?
pPAFAH inh: -1; PME-1 inh: 1; PAFAH1B2 inh: 0; PAFAH1B3 FP inh: 6; PAFAH2 inh: 2; Fam108B counter: 5

How did O=C1/C(=C/c2ccc(O)c([N+](=O)[O-])c2)SC(=S)N1Cc1ccccc1 do in these assays?
pPAFAH inh: 11; PME-1 inh: 11; PAFAH1B2 inh: 5; PAFAH1B3 FP inh: -3; PAFAH2 inh: 25; Fam108B counter: 15

What do the screens show for `CCOc1ccccc1C1C(C#N)=C(N)Oc2cc(N)ccc21` (stereo unspecified)?
pPAFAH inh: 41*; PME-1 inh: 10; PAFAH1B2 inh: 4; PAFAH1B3 FP inh: 10; PAFAH2 inh: 3; Fam108B counter: -2; pPAFAH confirm: 3

What do the screens show for `CSCCNC(=O)c1ccc2nc(C3CCCCC3)oc2c1`?
pPAFAH inh: -1; PME-1 inh: 2; PAFAH1B2 inh: 3; PAFAH1B3 FP inh: 7; PAFAH2 inh: 5; Fam108B counter: 1
